High-throughput results deposited in PubChem BioAssay by National Center for Advancing Translational Sciences (NCATS).
Shown are actives, neighbours in structure and some others; about 3.7% of the full set was active somewhere.
GLP-1R agonist = GLP-1 receptor (human) agonism. P43220. HEK293 GLP-1R CRE-luciferase, luminescence, 4-6 h; cells express a hypersensitive GLP-1R form. Potency, µM (titrated, usually from 45.6 µM), usual class: activators. 380,000 tested, 0.007% active
Target sequence (P43220 whole entry, looked up): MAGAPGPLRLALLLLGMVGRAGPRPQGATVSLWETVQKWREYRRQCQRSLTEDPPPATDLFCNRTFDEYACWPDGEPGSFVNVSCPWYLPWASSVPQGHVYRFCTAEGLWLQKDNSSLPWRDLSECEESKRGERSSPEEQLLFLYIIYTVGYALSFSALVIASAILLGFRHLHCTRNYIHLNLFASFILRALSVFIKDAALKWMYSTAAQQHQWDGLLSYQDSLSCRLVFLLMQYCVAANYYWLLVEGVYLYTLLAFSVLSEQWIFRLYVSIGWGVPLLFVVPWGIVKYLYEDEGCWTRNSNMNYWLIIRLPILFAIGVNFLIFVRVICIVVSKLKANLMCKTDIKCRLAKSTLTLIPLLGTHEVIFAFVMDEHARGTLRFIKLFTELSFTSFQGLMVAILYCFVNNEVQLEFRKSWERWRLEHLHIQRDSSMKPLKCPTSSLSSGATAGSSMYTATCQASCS
HepG2 viability = kills HepG2 cells in TGF-b inhibitor counter-screen | HepG2 CAGA-GFP viability, ATP luminescence, 18 h | Potency, µM (top dose mostly 46.1 µM), most hits filed as cytotoxic | 410,000 tested, 0.76% active
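CellTiter-Glo luminescence gave cytotoxicity after 18 hours at 37 degrees C. The cells were HepG2 CAGA-GFP in 1% FBS DMEM, stimulated with 500 pg/mL TGF-beta after compound addition. %Activity was normalised to no-cell wells (complete cell-killing) and DMSO (no toxicity), and curves were fitted and classified.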
TGFb inhibitor = TGF-b pathway inhibition. AID 588855. HepG2 CAGA-GFP TGF-b/SMAD3 reporter, GFP fluorescence, 18 h; TGF-beta stimulated, 500 pg/mL final. Potency, µM (highest dose often 46.1 µM), most hits filed as inhibitors. 410,000 tested, 1.2% active; note: nearly all actives have a fitted effect of over 65% in size
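Per well, imaged GFP fluorescence of HEPG2 CAGA-GFP cells gives the signal; cells get compound, then TGF-beta (500 pg/mL final), 18 h at 37 degrees C; %Activity versus -TGF-beta and +DMSO controls.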
ATXN2 expr inh = inhibitors of ATXN2 expression | HEK-293 ATXN2-luciferase reporter, luminescence, 24 h | Potency, µM (highest dose often 57 µM), actives largely listed as inhibitors | 360,000 tested, 0.72% active; note: nearly all actives have a fitted effect of over 55% in size
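qHTS (up to 57 uM final) was run with 24 h compound exposure of reporter cells at 37 °C. Each well was multiplexed: SteadyGlo luminescence measured ATXN2-luciferase expression after a fluorogenic Gly-Phe-AFC viability readout (25 uM final).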
S2 tox = viability counter-screen for ATXN expression inhibitors; S2 cells (HEK-293 line with an ATXN2-luciferase reporter) viability, CellTiter-Fluor protease fluorescence, 24 h; Potency, µM (titrated, usually from 56.7 µM), hits mostly cytotoxic; 400,000 tested, 0.49% active; AID 651635; note: nearly all actives have a fitted effect of over 40% in size
GLP1R inv ag = inverse agonists of human GLP-1 receptor. HEK293 GLP-1R CRE-luciferase, luminescence, 24 h; GLP-1R form is constitutively active. Potency, µM (top dose mostly 38.3 µM), actives largely listed as inhibitors. 410,000 tested, 1.6% active. AID 624417; note: nearly all actives have a fitted effect of over 55% in size
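GLP-1R inverse agonism mode: basal reporter luminescence in engineered HEK293 cells measured after one day of compound exposure at 37 deg C, with a 12 min room-temperature detection step.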
Numbers stand for hits; [ ] = dose if it differs, or a comment. Calls come from the whole dose curve; as a rule, active = well fitted curve in the direction sought with a large enough effect; inconclusive = small, poorly fitted or top-dose-only effect, or another doubt; inactive = no such curve, though single readings can be large; an effect the other way counts as inactive or inconclusive.

For OC1CCC(Nc2ncc3nc(Nc4c(F)cc(F)cc4F)n([C@@H]4CCOC4)c3n2)CC1 (stereo not given in full) the results were ATXN2 expr inh inactive.
For COc1ccc(C2C3C=CCC(c4cccc(/C=C/c5ccccc5)c4)C3C(=O)N2Cc2ccccc2)cc1Cl (stereo not given) the results were HepG2 viability inactive and TGFb inhibitor inactive.
Screening COc1ccccc1CNC(=O)Cc1csc(NC(=O)Nc2ccccc2OC)n1 returned GLP-1R agonist inactive, HepG2 viability inactive, TGFb inhibitor inactive, ATXN2 expr inh inactive, S2 tox inactive and GLP1R inv ag inconclusive.
Screening O=C1CN(CC(=O)N2CCCCC2)c2ccccc2O1 returned GLP-1R agonist inactive, HepG2 viability 22µM, TGFb inhibitor inconclusive, ATXN2 expr inh inactive, S2 tox inactive and GLP1R inv ag inactive.
Screening CCN(CC)S(=O)(=O)c1cc([N+](=O)[O-])ccc1NNC(=O)Nc1ccc(Cl)c(Cl)c1 returned GLP-1R agonist inactive, HepG2 viability inactive, TGFb inhibitor 7.08µM, ATXN2 expr inh inconclusive and GLP1R inv ag 2.24µM.
`CC(C)(C)n1ncc2c(=O)n(Cc3c(F)cccc3Cl)cnc21` gave GLP-1R agonist inactive, HepG2 viability inactive, TGFb inhibitor inactive, ATXN2 expr inh inactive, S2 tox inactive and GLP1R inv ag 2.51µM.
For C[N+](C)(CCCCCI)c1ccc(/C=C/c2nc3ccccc3s2)cc1 the results were HepG2 viability inactive and TGFb inhibitor 8.9µM.
Screening COc1ccc(NC(=O)CSc2cccc3cccnc23)c(OC)c1 returned GLP-1R agonist inactive, HepG2 viability inactive, TGFb inhibitor inactive, ATXN2 expr inh inactive, S2 tox inactive and GLP1R inv ag inactive.
Cc1ccc(NC(=S)NCC2CCN(C(C)c3ccccc3)C2)cc1 (stereo not given) was read as GLP-1R agonist inactive, HepG2 viability inactive, TGFb inhibitor inactive, ATXN2 expr inh inactive, S2 tox inactive and GLP1R inv ag inconclusive.
`O=C1C=C(Nc2ccccc2C(=O)O)c2ccccc2C1=O` gave GLP-1R agonist inactive, HepG2 viability 16µM, TGFb inhibitor inconclusive, ATXN2 expr inh inactive, S2 tox inactive and GLP1R inv ag inactive.
Screening CC[C@@H]1/C=C(\C)C[C@H](C)C[C@H](OC)[C@H]2O[C@@](O)(C(=O)C(=O)N3CCCC[C@H]3C(=O)O[C@H](/C(C)=C/[C@@H]3CC[C@H](Cl)[C@H](OC)C3)[C@H](C)[C@@H](O)CC1=O)[C@H](C)C[C@@H]2OC returned GLP-1R agonist inactive.
`COc1cccc(OCCn2cc(C=O)c3ccccc32)c1` gave GLP-1R agonist inactive, HepG2 viability inactive, TGFb inhibitor 3.5µM, ATXN2 expr inh inactive, S2 tox inactive and GLP1R inv ag inconclusive.
`O=C(O)c1cccc(Nc2ccc([N+](=O)[O-])c3nonc23)c1` gave GLP-1R agonist inactive, HepG2 viability inactive, TGFb inhibitor inactive, ATXN2 expr inh inactive, S2 tox 16µM and GLP1R inv ag inactive.
`COc1ccc(-c2nc(-c3ccc(NC(=O)c4ccc(Br)o4)cc3)no2)cc1OC` gave GLP-1R agonist inactive, HepG2 viability inactive, TGFb inhibitor inconclusive, ATXN2 expr inh inconclusive, S2 tox 17.8µM and GLP1R inv ag inconclusive.
COc1cc(/C=C(\C#N)c2nc3ccccc3[nH]2)ccc1OCc1cccc(C(F)(F)F)c1 was read as HepG2 viability inactive, TGFb inhibitor inconclusive, ATXN2 expr inh inactive, S2 tox inactive and GLP1R inv ag inconclusive.
`O=C(CSc1nnnn1C1CC1)N1CCN(c2cccc(Cl)c2)CC1` gave GLP-1R agonist inactive, HepG2 viability inactive, TGFb inhibitor inactive, ATXN2 expr inh inactive, S2 tox inactive and GLP1R inv ag inactive.
`CCOc1ccc(C(=O)N/N=C(\c2ccccc2)c2ccccn2)cc1` gave GLP-1R agonist inactive, HepG2 viability inactive, TGFb inhibitor inconclusive, ATXN2 expr inh 7.9µM, S2 tox inconclusive and GLP1R inv ag inconclusive.
For O=C(NCCc1nc2ccccc2n1CCOc1ccccc1)C1CCCCC1 the results were HepG2 viability inactive and TGFb inhibitor inconclusive.
Screening C=C(NNC(C)=O)c1ccc(O)cc1 returned HepG2 viability inactive and TGFb inhibitor inactive.
For Cc1cc(C)c2nc(N(Cc3cccnc3)C(=O)CCS(=O)(=O)c3ccccc3)sc2c1 the results were HepG2 viability inactive, TGFb inhibitor inconclusive and GLP1R inv ag inactive.
Screening Clc1ccc(-c2csc3ncnc(NCCN4CCOCC4)c23)cc1 returned GLP-1R agonist inactive, HepG2 viability inactive, TGFb inhibitor inactive, ATXN2 expr inh inactive, S2 tox inactive and GLP1R inv ag 3.16µM.
Screening Cc1ccc(C(C[N+](=O)[O-])c2c(-c3ccccc3O)[nH][nH]c2=O)cc1 (stereo not given) returned GLP-1R agonist inactive, HepG2 viability 7.9µM, TGFb inhibitor inconclusive, ATXN2 expr inh inactive, S2 tox inconclusive and GLP1R inv ag inconclusive.
Screening Nc1nc(CCl)nc(Nc2ccccc2)n1 returned GLP-1R agonist inactive, HepG2 viability inactive, TGFb inhibitor inconclusive, ATXN2 expr inh inconclusive and GLP1R inv ag inconclusive.
`COc1cccc2c1OCC(C(=O)O)C2` (stereo not given) gave GLP-1R agonist inactive, HepG2 viability inactive, TGFb inhibitor inactive, ATXN2 expr inh inactive[11.3 µM], S2 tox inactive and GLP1R inv ag inactive.
Screening CO/N=C1/CC2(CC3CC(C/C=C(/C)CC(C)/C=C\C=C4\COC5C(O)C(C)=CC(C(=O)O3)C45O)O2)OC(/C(C)=C/C(C)C)C1C (stereo not given) returned GLP-1R agonist inactive.
Cc1nn(-c2ccccc2)c(Cl)c1C(=O)Nc1nnc(C2CCCCC2)s1 was read as GLP-1R agonist inactive, HepG2 viability inactive, TGFb inhibitor inactive, ATXN2 expr inh inactive, S2 tox inconclusive and GLP1R inv ag 8.9µM.
`OC(Cc1ccc2ccccc2n1)c1c(Cl)cccc1Cl` (stereo not given) gave HepG2 viability inactive and TGFb inhibitor inactive.
CC(C)c1cccc(C(C)C)c1OC(=O)[C@H]1OC(c2ccc(Br)cc2)=C[C@@H]1c1ccc(Br)cc1 was read as GLP-1R agonist inactive, HepG2 viability inactive, TGFb inhibitor inconclusive, ATXN2 expr inh inconclusive, S2 tox inconclusive and GLP1R inv ag 12.6µM.
COc1cc(/C=N/O)ccc1OCc1ccc(C(=O)O)cc1 was read as GLP-1R agonist inactive, HepG2 viability inactive, TGFb inhibitor inactive, ATXN2 expr inh 0.71µM, S2 tox inactive and GLP1R inv ag inconclusive.
Screening CC(=O)Nc1ccccc1-c1nc(CNC(=O)c2ccc(-c3ccccc3F)cc2)c(C)o1 returned S2 tox inactive.
